# MOR-DOR ag: agonists of human mu-delta opioid receptor heterodimerization. activation, % at 9.3 µM. hit rate 0.3% among 340,000. AID 504326. cells, OPRM1-OPRD1 heterodimerization, luminescence; in the data active = activation above about 18%;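 note: 0% = vehicle-treated cells and 100% = reference agonist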
# Target sequence (P35372 whole entry, looked up): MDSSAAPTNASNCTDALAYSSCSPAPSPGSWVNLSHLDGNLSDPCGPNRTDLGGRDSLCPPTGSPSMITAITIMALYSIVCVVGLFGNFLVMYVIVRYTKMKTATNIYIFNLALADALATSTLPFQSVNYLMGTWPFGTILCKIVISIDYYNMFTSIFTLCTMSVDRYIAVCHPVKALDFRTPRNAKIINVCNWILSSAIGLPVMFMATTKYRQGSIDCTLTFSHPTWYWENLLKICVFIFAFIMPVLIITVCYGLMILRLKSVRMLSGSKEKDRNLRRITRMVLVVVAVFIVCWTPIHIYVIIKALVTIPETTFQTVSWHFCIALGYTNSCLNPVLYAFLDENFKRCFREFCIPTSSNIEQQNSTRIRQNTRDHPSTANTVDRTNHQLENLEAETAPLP
# Target sequence (P41143 whole entry, looked up): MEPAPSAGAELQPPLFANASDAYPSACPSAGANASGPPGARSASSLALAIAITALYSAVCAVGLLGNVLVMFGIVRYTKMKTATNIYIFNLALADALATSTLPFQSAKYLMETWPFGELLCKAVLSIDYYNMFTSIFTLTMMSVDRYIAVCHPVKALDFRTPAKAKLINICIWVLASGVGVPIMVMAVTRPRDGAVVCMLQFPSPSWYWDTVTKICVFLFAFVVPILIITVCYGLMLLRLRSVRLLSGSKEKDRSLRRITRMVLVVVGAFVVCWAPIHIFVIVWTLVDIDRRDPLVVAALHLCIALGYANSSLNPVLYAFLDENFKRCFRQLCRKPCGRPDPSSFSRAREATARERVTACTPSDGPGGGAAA
# MOR-DOR inv ag: inverse agonist of human OPRM1-OPRD1 heterodimerization; AID 504357; inhibition, % at 9.3 µM; P35372+P41143; hit rate 0.21% among 340,000; cell-based MOR-DOR heterodimer luminescence, inverse agonism; in the data active = inhibition above about 22%, passing the limit was not always enough;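 note: 0% = cells with DMSO and 100% = wells without cells with DMSO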
# m5-HT2A agonist: mouse HTR2A agonism via beta-arrestin recruitment; P35363; CHO-K1 mHTR2A beta-arrestin complementation, luminescence; percent of 30 µM serotonin response; activation, % at 7.6 µM; hit rate 0.66% among 360,000; AID 624169;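 active = activation above a run cutoff, the mean activation of all tested compounds plus 3 SD, cut at about 14% in these data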;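 note: 0% = plate median of compound wells and 100% = 30 µM serotonin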
# HTR5A inv ctr: counter-screen for OPRM1-OPRD1 inverse agonists: human HTR5A inverse agonism; P47898; HTR5A cell line, luminescence; inhibition, % at 9.3 µM; hit rate 0.083% among 340,000; in the data active = inhibition mostly above about 23%, no sharp cut-off; inactive = mostly below about 18%;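 note: 0% = cells with DMSO and 100% = no-cell wells with DMSO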
# HTR5A ag ctr: counter-screen for OPRM1-OPRD1 agonists: human HTR5A agonism | HTR5A agonist assay, luminescence, cell-based | activation, % at 9.3 µM | hit rate 0.61% among 340,000 | AID 504692; in the data active = activation mostly above about 9.5%, no sharp cut-off; inactive = mostly below about 7.6%;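 note: 0% = cells with vehicle only and 100% = reference agonist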
# HGIII-sPLA2 inh: Inhibits HGIII-sPLA2 liposome hydrolysis, primary screen; inhibition, % at 12.2 µM; hit rate 0.56% among 370,000; QFRET BODIPY PC-A2 liposome hydrolysis, fluorescence; AID 743126;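 active = inhibition above mean plus 3 SD of compounds lying within the high and low control bounds, cut at about 19% in these data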;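 note: 0% = median of test compound wells and 100% = no enzyme DMSO wells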
# sPLA2 confirm: human GIII-sPLA2 inhibition, confirmation; hit rate 34% among 2,000; shares compounds with HGIII-sPLA2 inh; AID 743280; inhibition, % at 12.2 µM; recombinant hGIII-sPLA2, BODIPY PC-A2 QFRET fluorescence;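 active = mean inhibition across triplicates above the hit cutoff set in the earlier primary screen, cut at about 19% in these data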;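 note: 0% = enzyme with DMSO and 100% = DMSO wells lacking enzyme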
# BODIPY interf: optically interferes with 535nm fluorescence in sPLA2 counter-screen; shares compounds with HGIII-sPLA2 inh; BODIPY FL product fluorescence interference, QFRET; inhibition, % at 12.2 µM; hit rate 8.5% among 2,000; AID 743282;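 active = average inhibition above the solvent-only control mean plus 3 SD, cut at about 6% in these data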;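 note: 0% = DMSO with substrate plus product and 100% = DMSO with substrate alone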
# BODIPY interf DR: counter-screen for HGIII-sPLA2 inhibitors: 535nm fluorescence interference, dose response; IC50, µM; 240 tested, under 10 active; shares compounds with HGIII-sPLA2 inh; BODIPY FL product fluorescence interference, cell-free; AID 743455;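 active = IC50 at or below 10 µM; inactive = IC50 above 10 µM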
# * hit, by the source's call; · = no result shown. An excerpt weighted towards active compounds, which were near 2.2% of everything screened.
SMILES,MOR-DOR ag,MOR-DOR inv ag,m5-HT2A agonist,HTR5A inv ctr,HTR5A ag ctr,HGIII-sPLA2 inh,sPLA2 confirm,BODIPY interf,others
O=C(N/N=C/c1ccncc1)c1cc([N+](=O)[O-])cc([N+](=O)[O-])c1O,0,0,-1,-2,1,20*,14,0,
NC(c1csc(Nc2ncccn2)n1)C1CCCCC1 (stereo not given),·,·,2,·,·,23*,3,-13,
COc1ccc(S[C@]2(C(=O)N(C)C)CC(=O)N(S(=O)(=O)c3ccc(F)cc3)[C@@H]2c2ccc(OC)cc2)cc1,·,·,·,·,·,2,·,·,
COc1ccc(/C=N/NC(N)=S)cc1,-2,11,13,-14,5,21*,2,-9,
Cc1noc(C)c1C(=O)OCC(=O)Nc1ccccc1Oc1ccccc1,3,-16,5,3,-6,0,·,·,
Cc1ccc(O)c(N=Cc2cc(Cc3ccccc3)cc([N+](=O)[O-])c2O)c1,4,-23,-4,-16,6,25*,23*,7.8*,
COc1ccc(-c2ccc(C(=O)Nc3cccc(N(C)C)c3)c3occc23)c(C)c1,·,·,3,·,·,20*,16,7.7*,
CCOc1ccccc1Oc1nc(-c2ccccc2O)nc2ccccc12,1,-7,-1,3,-1,20*,-15,-2,
Cc1ccc(-c2nnc3c(C(F)(F)F)nc4ccccc4n23)cc1,-4,20,1,-5,2,9,·,·,
COCCCN1C(=O)C(CC(=O)NCc2ccco2)CC(C(=O)N2CCOCC2)=C1C (stereo not given),·,·,3,·,·,21*,0,0,
C#CCNC(=O)CSCc1nc(-c2ccc(OCC)cc2)oc1C,·,·,·,·,·,-2,·,·,
CCOc1ccc(-n2c(N)c(-c3nc4ccccc4[nH]3)sc2=S)cc1,9,-54,-3,3,5,20*,33*,2,BODIPY interf DR=>122
O=C(NNC(=S)Nc1ccc(F)cc1)c1ccccc1OC(F)F,-3,15,-1,16,0,21*,26*,5,
O=C(CCN1C(=O)/C(=C/c2ccccc2Cl)SC1=S)NNC(=O)c1ccccc1O,1,-6,7,2,-1,20*,30*,1,BODIPY interf DR=>122
Cc1ccc(C(=O)NCC(=O)OCC(=O)Nc2ccccc2[N+](=O)[O-])cc1,0,-3,4,7,-3,-1,·,·,
C[C@@H]1CN([C@@H](C)CO)C(=O)Cc2cc(NS(=O)(=O)c3ccccc3)ccc2O[C@H]1CN(C)Cc1ccncc1,-1,8,0,-10,6,-6,·,·,
COC(=O)C1=C(C)N(C)C(=NCc2ccc(OC)cc2)NC1c1cccc(Cl)c1 (stereo not given),·,·,·,·,·,1,·,·,
Fc1ccc(-n2c(-c3cc(C4CC4)[nH]n3)n[nH]c2=S)cc1Cl,0,0,1,-16,6,28*,23*,1,
O=C(NNC(=S)Nc1ccccc1)c1cc(Br)ccc1Cl,-5,24,0,-24,-1,33*,28*,6.1*,
Cc1cccc(N2CN(Cc3cccnc3)CNC2=S)c1,0,1,9,0,0,19*,-4,-7,
Cc1cccc(C(=O)NC(=S)N2CCN(C(=S)NC(=O)c3cccc(C)c3)CC2)c1,-4,22,2,3,-1,29*,19,-5,
CCOC(=O)c1ccc(Nc2ncnc3c2cnn3C)cc1,0,2,2,-12,-4,5,·,·,
COC(=O)c1ccc(/C=N/NC(=O)c2ccc3nc[nH]c3c2)cc1,-2,10,4,-1,-1,-1,·,·,
CCCNC(=S)N1CCC(NC(=O)c2cccc(C)c2)CC1,-1,7,5,-2,0,20*,13,-8,
O=[N+]([O-])c1cc(Cl)cc(/C=N/NC(=S)Nc2ccc(S(=O)(=O)N3CCOCC3)cc2)c1O,-2,12,-6,-5,-3,69*,70*,19*,
SMILES,MOR-DOR ag,MOR-DOR inv ag,m5-HT2A agonist,HTR5A inv ctr,HTR5A ag ctr,HGIII-sPLA2 inh,sPLA2 confirm,BODIPY interf,others
O=S1(=O)c2c(cccc2N2CCSCC2)Oc2ccccc2CN1Cc1cn(Cc2ccccc2C(F)(F)F)nn1,·,·,·,·,·,-1,·,·,
CNC(=S)/N=C(\Nc1ccc(C)cc1)c1ccccc1,·,·,-1,·,·,21*,19,-7,
CCn1c(-c2csc3c2CCCC3)n[nH]c1=S,0,1,-2,27,-5,29*,30*,2,BODIPY interf DR=>122
O=C(c1ccc(F)cc1F)N1CCCN(c2nc(-c3ccccc3)ns2)CC1,·,·,0,·,·,-8,·,·,
CCC(Oc1ccccc1)C(=O)Nc1ccccc1OC (stereo not given),2,-12,-2,-10,2,-7,·,·,
N=c1n(CCN2CCCCC2)c2ccccc2n1CC(O)c1ccco1 (stereo not given),·,·,-2,·,·,21*,-1,-21,
COc1cc(CNCc2ccccc2)cc(Cl)c1OC,1,-6,4,34,-2,-5,·,·,
Cc1ccccc1C(=O)NNC(=O)C(=O)N1CCCCC1,-2,13,-6,-17,7,0,·,·,
CNc1cc(C)nc(-n2nc(C)cc2C)n1,-1,3,3,0,0,9,·,·,
O=C(CSc1nnc(NCc2ccccc2)s1)N1CCOCC1,-4,19,5,-8,5,27*,-2,-5,
COc1ccc(N2CCN(Cc3nc(N)nc(N4CCCc5ccccc54)n3)CC2)cc1,-3,14,9,2,3,0,·,·,
COc1ccc(NC(=O)CSc2nnc(-c3n[nH]c4c3CCC4)n2N)cc1OC,·,·,·,·,·,2,·,·,
CCOc1ccc(NC(=O)NNC(=O)c2ccc3ccccc3c2O)cc1,1,-3,-5,11,1,21*,24*,1,
CCOc1ccc(NC(=O)CSc2ccc(-c3ccccn3)nn2)cc1,-1,4,-2,-10,1,19*,-5,-22,
CCOC(=O)c1c(NC(=O)CSc2n[nH]c(-c3ccco3)n2)sc(C)c1C,0,0,1,-24,5,-33,·,·,
C[C@H]1C(=O)N2[C@@H](C[C@]3(c4c[nH]c5ccccc45)c4ccccc4N(S(=O)(=O)c4ccccc4)[C@H]23)C(=O)N1C,·,·,·,·,·,-17,·,·,
Cc1c(O)c(CN2CCCC2)cc2c3c(c(=O)oc12)CCC3,-1,8,-5,7,-3,0,·,·,
